The list is not random: actives were taken first. Their share in the collection is about 12%.
PLK1 PBD inh – qHTS for Inhibitors of PLK1-PDB (polo-like kinase 1 - polo-box domain): Primary Screen; Plk1 PBD binding of FITC phosphopeptide, fluorescence polarization; 360,000 tested, 2.8% active; Potency, µM, for inactives: max response, negative = inhibition, actives largely listed as inhibitors; also: potency is read from the fitted curve at half-maximal effect; series mostly up to about 57 µM; % is scaled to controls: 0 for no effect and ±100 for the full control effect; nearly all actives have a fitted effect of over 65% in size
HP1b chromo inh – HTS for Inhibitors of HP1-beta Chromodomain Interactions with Methylated Histone Tails; Chromobox protein homolog 1 (Homo sapiens), P83916; AlphaScreen HP1-beta / biotin-H3K9me3 peptide binding; Potency, µM (highest dose often 114 µM), without a hit: at the top dose activity change, negative = inhibition, actives largely listed as inhibitors; 390,000 tested, 0.56% active; AID 540317, 2011; also: potency is read from the fitted curve at half-maximal effect; nearly all actives have a fitted effect of over 70% in size
Target sequence (P83916 whole entry, looked up): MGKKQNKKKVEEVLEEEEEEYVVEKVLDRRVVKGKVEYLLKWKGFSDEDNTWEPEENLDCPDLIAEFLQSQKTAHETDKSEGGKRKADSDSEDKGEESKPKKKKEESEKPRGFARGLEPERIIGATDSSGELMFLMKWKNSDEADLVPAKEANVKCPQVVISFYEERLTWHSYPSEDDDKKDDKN
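HP1-beta protein (50 nM final) preincubated 30 min at room temperature with biotinylated H3(1-18)K9me3 peptide (50 nM) in PBS pH 7.4, 0.01% Tween-20, then compound added for 30 min. AlphaScreen streptavidin donor/nickel chelate acceptor beads (10 ug/mL final), 30 min dark, luminescence read.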
G9a inh – qHTS Assay for Inhibitors of Histone Lysine Methyltransferase G9a. 350,000 tested, 8.8% active. AID 504332, 2011. G9a H3K9 monomethylation, AlphaScreen, 2 h. Potency, µM (titrated, usually from 102 µM), for the others: at the top dose activity, negative = inhibition, usual class: inhibitors; also: potency is read from the fitted curve at half-maximal effect; % is scaled to controls: 0 for no effect and ±100 for the full control effect; nearly all actives have a fitted effect of over 75% in size
Target sequence (Q96KQ7 913-1193 limits assumed): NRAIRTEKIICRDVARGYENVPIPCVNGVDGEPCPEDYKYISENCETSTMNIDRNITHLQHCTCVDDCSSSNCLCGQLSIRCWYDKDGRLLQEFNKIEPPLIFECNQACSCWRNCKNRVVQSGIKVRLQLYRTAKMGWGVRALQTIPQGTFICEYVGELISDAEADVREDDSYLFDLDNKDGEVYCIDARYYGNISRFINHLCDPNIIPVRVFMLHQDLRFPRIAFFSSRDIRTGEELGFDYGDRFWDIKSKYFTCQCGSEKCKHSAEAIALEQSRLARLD
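Enzyme 20 nM + cpd, 15 min RT; add b-H3K9 pep 500 nM / SAM 20 uM; 2 h RT; anti-H3K9me1 Ab 0.5 ug/mL + SA donor / anti-rabbit acceptor beads 20 ug/mL each, 10 min; AlphaScreen read.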
BAZ2B inh – qHTS Assay for Inhibitors of BAZ2B; Bromodomain adjacent to zinc finger domain protein 2B (Homo sapiens), Q9UIF8; AlphaScreen BAZ2B-H3K14Ac peptide displacement; Potency, µM (doses to about 114 µM), for the others: at the highest dose activity change, negative = inhibition, most hits filed as inhibitors; 360,000 tested, 4.4% active; AID 504333, 2011; also: potency is read from the fitted curve at half-maximal effect; % is scaled to controls: 0 for no effect and ±100 for the full control effect; nearly all actives have a fitted effect of over 60% in size
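BAZ2B 50 nM plus b-H3(5-23)K14Ac 50 nM, PBS pH 7.4/0.01% Tween-20, 30 min RT; compound added (max 110 uM), 30 min RT; streptavidin donor/Ni-chelate acceptor beads 10 ug/mL final, 20 min dark; AlphaScreen read.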
PI5P4K alpha inh – qHTS for Inhibitors of phosphatidylinositol 5-phosphate 4-kinase (PI5P4K) | PI5P4Kalpha enzyme, ADP-Glo luminescence, 60 min; hits give low values | max response, % | AID 652105, 2013 | 330,000 tested, 1.2% active; active = max response of -50% or lower; inconclusive = between -30% and -50%; inactive = -30% or higher; also: value at the top dose of about 77 µM; % is scaled to controls: 0 for no effect and ±100 for the full control effect
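Human PI5P4Kalpha with substrate in 0.038 M HEPES pH 7.4, 0.28 mM EGTA, 0.1% CHAPS, 5% DMSO; reaction started with 5 microM ATP (final), 60 min at room temperature. ADP formed read by ADP-Glo luminescence.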
JMJD2A Tudor inh – qHTS Assay for Inhibitors of JMJD2A-Tudor Domain; Lysine-specific demethylase 4A (Homo sapiens), O75164; AlphaScreen JMJD2A-Tudor / H3K4me3 peptide binding; Potency, µM (series often up to 114 µM), for inactives: at the top dose activity change, negative = inhibition, hits mostly inhibitors; 390,000 tested, 4.4% active; also: potency is read from the fitted curve at half-maximal effect; % is scaled to controls: 0 for no effect and ±100 for the full control effect; nearly all actives have a fitted effect of over 50% in size
* hit, by the source's call; ? = inconclusive; . = no result given; ! = not confirmed by another sample; [ ] = dose if it differs, or a comment. Unless noted, calls follow the shape of the dose curve; as a rule, active = well fitted curve in the direction sought with a large enough effect; inconclusive = small, poorly fitted or top-dose-only effect, or another doubt; inactive = no such curve, though single readings can be large; an effect the other way counts as inactive or inconclusive.

SMILES | PLK1 PBD inh | HP1b chromo inh | G9a inh | BAZ2B inh | PI5P4K alpha inh | JMJD2A Tudor inh
O=C(NCc1nnnn1-c1ccc(F)c(F)c1)c1ccc2c(c1)OCO2 | 7% | 19% | 2% | 7% | 1 | -11%
CC1CCN(C(=O)N[C@@H](Cc2ccccc2)C(=O)O)CC1 | -9% | 5% | -6% | 20% | -5 | -13%
O=C(O)C1Nc2c(Cl)cc(Cl)cc2C2C=CCC12 (stereo not drawn) | 7.5µM* | 28µM* | . | 25µM* | -99* | 22µM*
CCC(=O)Nc1sc2c(c1C(=O)Nc1ccc(OC)cc1)CCC(C(C)(C)C)C2 (stereo not drawn) | . | 18% | -14%[59 µM] | 0% | . | -19%
Cc1ccc(S(=O)(=O)NC(=O)C2(C)CCN2C(=O)Cc2cc(F)ccc2F)nc1 (stereo not drawn) | -7% | . | . | . | -13 | .
O=C(Nc1cccc(-c2nn3c(=O)cc(N4CCNCC4)nc3s2)c1)C1CCNCC1 | . | . | . | . | . | -29%
CCc1ccc(NC(=O)CCNC(=O)Cn2cnc3ccccc3c2=O)cc1 | 30µM* | 10% | 5% | 2% | -16 | 50µM*!
Cc1ccc(N=C2C(=O)Nc3ccc(C)c(Br)c32)cc1 | -13% | -18% | 1.3µM* | ? | 0 | ?
O=C(Cc1ccccc1)Nc1nnc(-c2ccco2)o1 | -12% | 20% | 10% | 28µM* | 4 | 45µM*
CCOc1cc(C(=O)OCC(=O)Nc2c(C)cccc2C)ccc1OCC(=O)N1CCOCC1 | -1% | 50% | 24%[59 µM] | 10% | 0 | 3%
Cc1ccccc1S(=O)(=O)NC1OC(=O)C(Oc2ccccc2)=C1Br (stereo not drawn) | ? | 12% | 50µM* | ? | -11 | -20%
CCC(CO)Oc1cc(NCc2ccncc2)c2ncn(C(C)C)c2c1 (stereo not drawn) | -5% | 52% | . | . | -1 | -36%
COc1cccc(CN2CCN(Cc3cc(OC)c(OC)cc3[N+](=O)[O-])CC2)c1 | -11% | -52% | 7.9µM* | ? | . | 0.79µM*
CCCCOC(=O)c1ccc(NC(=O)c2ccc3c(c2)CCCN3S(C)(=O)=O)cc1 | . | 14% | -3%[59 µM] | -11% | . | -15%
Cc1cccc(N2CCN(Cc3ccoc3)CC2)c1C | 4% | ? | 10µM* | 50µM* | . | 11µM*
COc1cccc(-c2csc(N3CCN(C(=O)C4CCCCC4)CC3)n2)c1 | -22% | -26% | 14µM* | ? | 0 | ?
CC[C@@]12C(=O)N(c3cccc(F)c3)C(=O)N1[C@H](c1ccc(Br)cc1)[C@@H]1C(=O)N(C(C)(C)C)C(=O)[C@@H]12 | -4% | 36% | -5%[2.33 µM] | -3% | 5 | -22%
O=C(Nc1ccccc1)C1CCCN1S(=O)(=O)c1cccs1 (stereo not drawn) | 1% | 25% | ? | -8% | 6 | -9%
CC(C)C(c1nnnn1C(C)(C)C)N1CCOCC1 (stereo not drawn) | -8% | 16% | 40µM* | 2% | 0 | 40µM*
CCOC(=O)c1sc(N2C(=O)C(O)=C(C(=O)c3ccco3)C2c2cccc([N+](=O)[O-])c2)nc1C (stereo not drawn) | 30µM* | -3% | 45µM* | ? | -68* | ?
CCC(CC)c1nnc(NC(=O)C2CC(=O)N(CCc3ccc(F)cc3)C2)s1 (stereo not drawn) | 24µM* | ? | 3.2µM* | ? | -15 | -19%
Cc1cccc(N2CCN(C(=O)c3cnn(-c4ccc(F)cc4F)c3C3CCN(C(=O)OC(C)(C)C)CC3)CC2)c1C | . | 20% | -30%[59 µM] | -1%[57.1 µM] | . | -17%
Cc1csc(NC(=O)C2C3C=CC(O3)C2C(=O)O)n1 (stereo not drawn) | -1% | 11% | ? | -30% | . | 25µM*
CC1=C(C(=O)OCC(C)C)C(c2cc3c(cc2Br)OCO3)NC(=O)N1C (stereo not drawn) | -2% | 10% | ? | 0% | -1 | -14%
O=C(Nc1ccc(-c2cn3cccnc3n2)cc1)c1ccccc1F | . | 7%[57 µM] | -3%[59 µM] | -3% | . | -15%
SMILES | PLK1 PBD inh | HP1b chromo inh | G9a inh | BAZ2B inh | PI5P4K alpha inh | JMJD2A Tudor inh
O=C(c1ccc(NC(=S)NCc2ccco2)cc1)N1CCOCC1 | -20% | 10% | 45µM* | -18% | 0 | -7%
c1ccc2c(Cc3c[nH]c4ccccc34)c[nH]c2c1 | . | . | 8.9µM*! | . | . | .
CCc1ccc(C(=O)O)cc1 | 2% | 21% | -3% | -4% | -2 | -1%
Cc1ccccc1NC(=O)c1ccc(-c2ccc(Cl)cc2Cl)o1 | -6% | 60% | -7%[59 µM] | -2% | 1 | 8%
Cc1ccc(-c2nc(SCC(=O)N(C)C3CCS(=O)(=O)C3)[nH]c2-c2ccc(C)cc2)cc1 (stereo not drawn) | -10% | -17% | ? | 50µM* | . | ?
CCOC(=O)c1c(NC(=O)C(C)Sc2cn(CCNC(=O)c3c(F)cccc3F)c3ccccc23)sc2c1CCC2 (stereo not drawn) | . | 42% | -2%[59 µM] | -26% | . | -22%
Cc1ccc(NC(=O)c2cc(=O)n(Cc3ccccc3)c(=O)[nH]2)cc1C | 24µM* | -10% | 1% | -29% | 0 | 10µM*
CCOc1cc(CNc2ccc(N(C)C)cc2)cc(Br)c1OCC(=O)NC(C)(C)C | -7% | 14µM* | 5µM* | 14µM* | 0 | 40µM*
O=C(OCc1cn([C@@H]2C[C@H](c3ccccc3)N(Cc3cccs3)C[C@H]2O)nn1)c1ccccc1 | 5% | . | . | . | 3 | .
Fc1ccc(Nc2nc(-c3cccnc3)cs2)cc1 | -24% | -11% | 18% | -23% | 6 | -10%[11.4 µM]
CN(C)c1ccc(C2/C(=C(/O)c3ccccc3)C(=O)C(=O)N2CCCC(=O)O)cc1 (stereo not drawn) | 6% | 27% | ? | -26% | 3 | ?
O=C(O)Cc1cccc(OCCCN(Cc2cccc(C(F)(F)F)c2Cl)CC(c2ccccc2)c2ccccc2)c1 | . | . | 18µM* | . | . | .
CCCNc1cc(=S)nc(N)[nH]1 | 19µM* | ? | 0.63µM* | -30% | -24 | 22µM*
Fc1cccc(Cc2c(-c3ccc(Cl)cc3)nc3c(Cl)cc(C(F)(F)F)cn23)c1 | -8% | . | . | . | -1 | .
Cc1cccc(S(=O)(=O)Nc2ccc3c(c2)OCCO3)c1 | ? | 5% | . | 0% | -9 | -32%
CC(=O)C1=C(O)C(=O)N(CCc2c[nH]c3ccccc23)C1c1cccc(O)c1 (stereo not drawn) | -4% | -5% | ? | ? | -11 | 79µM*
COc1ccc(-n2nc(C(=O)O)c3ccccc3c2=O)cc1 | -6% | 19% | ? | ? | . | -25%
CCOc1ccc(C(=O)Nc2nnc(SCc3cc(=O)n4ccccc4n3)s2)cc1 | . | 22%[57 µM] | 9%[59 µM] | 13% | . | 7%
CCN(CC)C1CC(=O)N(c2cccc(Cl)c2)C1=O (stereo not drawn) | -16% | 31% | 8.9µM* | -5% | -3 | -7%
O=C(COC(=O)c1cccc(-n2cnnn2)c1)c1ccc(F)c(F)c1 | 0% | . | . | . | -5 | .
Cc1nc(-c2ccc(O)c(O)c2)cs1 | ? | ? | 1.4µM* | -36% | -7 | 4µM*

Screening data as filed in PubChem BioAssay.
